Consider 3 compounds from PubChem BioAssay (EPA / NIEHS).

For orientation: AC50 means the concentration giving half of the maximal activity seen.

Structures are written as SMILES. Calls of active or inactive are those of the source. How the source made its calls: active means hit-call score of the fitted dose curve at least 0.9, where 1 is the maximum; inactive means score below 0.9.

Common to all, as to details: mRNA level, 48 h; actives raise or lower the signal
Read-out in assay [1]: Glutathione S-transferase M3 (GSTM3), GSTM3 (gene 2947)
The assay is described as follows: LTEA_HepaRG_GSTM3: Life Technologies and Expression Analysis (LTEA) Assay for Glutathione S-transferase M3 (GSTM3) using HepaRG (AID 2283501). The method in brief:
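HepaRG, plated 48 h, then serum-free induction medium; test chemical 48 h, duplicate; 100 uM top, half-log x8, 0.5% DMSO. Read-out: GSTM3 mRNA (TaqMan qRT-PCR, Fluidigm array). Bidirectional fit vs DMSO.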

Read-out in assay [2]: Heat shock 70 kDa protein 1 (HSPA1A), gene 3303
The assay is described as follows: LTEA_HepaRG_HSPA1A: Life Technologies and Expression Analysis (LTEA) Assay for Heat shock 70 kDa protein 1 (HSPA1A) using HepaRG (AID 2283502). The method in brief: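 Readout is HSPA1A transcript level by microfluidic qRT-PCR, normalized to three housekeeping genes and analysed for gain or loss of signal relative to 0.5% DMSO. Human HepaRG cultures received test chemicals for 48 h at up to 100 uM.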

Read-out in assay [3]: Hypoxia-inducible factor 1-alpha (Homo sapiens) (UniProt Q16665)
Nature of the assay: LTEA_HepaRG_HIF1A: Life Technologies and Expression Analysis (LTEA) Assay for Hypoxia-inducible factor 1 (HIF1A) Trancription factor using HepaRG (AID 2283503). The method in brief:
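Differentiated HepaRG cells in serum-free induction medium exposed 48 h, in duplicate, to 8-point half-log series from 100 uM in 0.5% DMSO. HIF1A mRNA measured by TaqMan qRT-PCR, normalized to ACTB/GAPDH/POLR2A, fitted bidirectionally versus DMSO.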

Read-out in assay [4]: 3-Hydroxy-3-Methylglutaryl-CoA Synthase 2 (HMGCS2), HMGCS2 (gene 3158)
Nature of the assay: LTEA_HepaRG_HMGCS2: Life Technologies and Expression Analysis (LTEA) Assay for 3-Hydroxy-3-Methylglutaryl-CoA Synthase 2 (HMGCS2) using HepaRG (AID 2283504). Summed up:
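HepaRG, plated 48 h then switched to serum-free induction media; cmpd 8-pt, max 100 uM, 1/2-log, 0.5% DMSO, n=2, 48 h. HMGCS2 mRNA by Fluidigm TaqMan qRT-PCR, ACTB/GAPDH/POLR2A norm; bidirectional fit vs DMSO.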

Read-out in another assay: HGF (gene 3082)
Nature of the assay: LTEA_HepaRG_HGF: Life Technologies and Expression Analysis (LTEA) Assay for Hepatocyte Growth Facto (HGF) using HepaRG (AID 2283505). The method in brief: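 Read-out is HGF transcript level by qRT-PCR, normalized to three housekeeping genes, fitted bidirectionally against 0.5% DMSO vehicle. Human HepaRG cells received test chemicals for 48 h at up to 100 uM.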

Read-out in assay [5]: Insulin Like Growth Factor 1 (IGF1), IGF1 (gene 3479)
Nature of the assay: LTEA_HepaRG_IGF1: Life Technologies and Expression Analysis (LTEA) Assay for Insulin Like Growth Factor 1 (IGF1) using HepaRG (AID 2283506). Summed up: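 HepaRG, plated 48 h, then switched to serum-free induction media; test chemical 8-pt half-log from 100 uM (0.5% DMSO), duplicate, 48 h. Lysis in RLT, TaqMan qRT-PCR, norm. ACTB/GAPDH/POLR2A. Bidirectional fit vs DMSO.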

Read-out in assay [6]: Insulin-like growth factor-binding protein 1 (IGFBP1), IGFBP1 (gene 3484)
The assay is described as follows: LTEA_HepaRG_IGFBP1: Life Technologies and Expression Analysis (LTEA) Assay for Insulin-like growth factor-binding protein 1 (IGFBP1) using HepaRG (AID 2283508). The method in brief:
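Thawed HepaRG cells are plated for 48 h, switched to serum-free induction medium, then dosed in duplicate for another 48 h (100 uM top, half-log steps). Lysates in RLT go to qRT-PCR, and gain or loss of signal is fitted relative to vehicle.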

Read-out in assay [7]: Interleukin 6 (IL6), IL6 (gene 3569)
Nature of the assay: LTEA_HepaRG_IL6: Life Technologies and Expression Analysis (LTEA) Assay for Interleukin 6 (IL6) using HepaRG (AID 2283509). Summed up:
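Differentiated human HepaRG cells, plated 48 h then switched to serum-free induction medium, were exposed in duplicate for 48 h to eight half-log concentrations up to 100 uM in 0.5% DMSO. IL6 mRNA measured by qRT-PCR, normalized to ACTB/GAPDH/POLR2A.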

Read-out in assay [8]: Interleukin 6 Receptor (IL6R), IL6R (gene 3570)
Nature of the assay: LTEA_HepaRG_IL6R: Life Technologies and Expression Analysis (LTEA) Assay for Interleukin 6 Receptor (IL6R) using HepaRG (AID 2283510). The method in brief:
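Readout is IL6R transcript level by TaqMan qRT-PCR, normalized to three housekeeping genes and fitted bidirectionally against 0.5% DMSO controls. Human HepaRG cells received chemicals for 48 h in serum-free induction medium, highest concentration 100 uM.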

Read-out in assay [9]: Potassium channel subfamily K member 1 (KCNK1), KCNK1 (gene 3775)
Nature of the assay: LTEA_HepaRG_KCNK1: Life Technologies and Expression Analysis (LTEA) Assay for Potassium channel subfamily K member 1 (KCNK1) using HepaRG (AID 2283511). Summed up: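 Differentiated human HepaRG cells in serum-free induction medium were exposed in duplicate for 48 h to 8 half-log concentrations up to 100 uM in 0.5% DMSO. KCNK1 mRNA was measured by TaqMan qRT-PCR, normalized to ACTB, GAPDH and POLR2A, and fitted bidirectionally versus DMSO.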

Read-out in assay [10]: Keratin 19 (KRT19), KRT19 (gene 3880)
Nature of the assay: LTEA_HepaRG_KRT19: Life Technologies and Expression Analysis (LTEA) Assay for Keratin 19 (KRT19) using HepaRG (AID 2283512). The method in brief: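 KRT19 transcript levels, measured by Fluidigm qRT-PCR against three housekeeping genes, are fitted for gain or loss of signal relative to DMSO. Human HepaRG cells receive test chemicals (top 100 uM, half-log steps, 0.5% DMSO) for 48 hours.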

Read-out in assay [11]: JUN Transcription Factor, JUN (gene 3725)
Nature of the assay: LTEA_HepaRG_JUN: Life Technologies and Expression Analysis (LTEA) Assay for JUN Transcription Factor using HepaRG (AID 2283513). Summed up: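 Cells plated 48 h, medium switched to serum-free induction medium, then dosed 48 h (100 uM top, half-log dilutions, 0.5% DMSO). RNA isolated; JUN measured by qRT-PCR against three housekeeping genes; gain or loss fitted relative to DMSO.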

Read-out in assay [12]: Lipase C (LIPC), LIPC (gene 3990)
Nature of the assay: LTEA_HepaRG_LIPC: Life Technologies and Expression Analysis (LTEA) Assay for Lipase C (LIPC) using HepaRG (AID 2283514). The method in brief: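 Differentiated human HepaRG cells in serum-free induction medium were exposed in duplicate for 48 h to eight concentrations (top 100 uM, half-log steps, 0.5% DMSO). LIPC mRNA was quantified by TaqMan qRT-PCR, normalized to ACTB, GAPDH and POLR2A, with bidirectional fitting versus DMSO.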

Read-out in assay [13]: Lipoprotein lipase (LPL), LPL (gene 4023)
Nature of the assay: LTEA_HepaRG_LPL: Life Technologies and Expression Analysis (LTEA) Assay for Lipoprotein lipase (LPL) using HepaRG (AID 2283515). The method in brief:
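Differentiated human HepaRG cells in serum-free induction medium were exposed in duplicate for 48 h to eight half-log concentrations (top 100 uM) in 0.5% DMSO. LPL mRNA was quantified by TaqMan qRT-PCR, normalized to ACTB, GAPDH and POLR2A.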

Read-out in assay [14]: MicroRNA 122 (MIR122), gene 406906
Nature of the assay: LTEA_HepaRG_MIR122: Life Technologies and Expression Analysis (LTEA) Assay for MicroRNA 122 (MIR122) using HepaRG (AID 2283516). Further: the transcript read is the microRNA miR-122. The method in brief: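 HepaRG plated 48 h, switched to serum-free induction medium, then treated in duplicate for 48 h (100 uM top, half-log steps, 0.5% DMSO vehicle). RNA isolated, qRT-PCR performed, concentration-response fitted both directions relative to DMSO.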

Read-out in assay [15]: matrix metalloproteinase-10 (MMP10), MMP10 (gene 4319)
Nature of the assay: LTEA_HepaRG_MMP10: Life Technologies and Expression Analysis (LTEA) Assay for matrix metalloproteinase-10 (MMP10) using HepaRG (AID 2283517). Summed up:
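HepaRG, collagen I, ~100,000 cells/well; serum-free induction medium; 48 h exposure, duplicate, 8-pt half-log to 100 uM, 0.5% DMSO. Readout: TaqMan qRT-PCR, normalized to ACTB/GAPDH/POLR2A; bidirectional fit vs DMSO.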

Read-out in a further assay: MYC, MYC (gene 4609)
The assay is described as follows: LTEA_HepaRG_MYC: Life Technologies and Expression Analysis (LTEA) Assay for MYC using HepaRG (AID 2283518). Summed up:
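HepaRG, ~100,000 cells/well, collagen I; 48 h plating; serum-free induction medium; 48 h dosing, duplicate, 100 uM top, half-log, 0.5% DMSO; total RNA → qRT-PCR MYC; gain/loss fit vs DMSO.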

Read-out in assay [16]: Paternally Expressed 10 (PEG10), PEG10 (gene 23089)
The assay is described as follows: LTEA_HepaRG_PEG10: Life Technologies and Expression Analysis (LTEA) Assay for Paternally Expressed 10 (PEG10) using HepaRG (AID 2283520). The method in brief:
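HepaRG, 48 h post-plating → serum-free induction medium → 48 h chemical exposure (duplicate, 8-pt, max 100 uM, half-log, 0.5% DMSO) → lysis in RLT → TaqMan qRT-PCR for PEG10, ACTB/GAPDH/POLR2A normalisation.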

Read-out in assay [17]: Intercellular Adhesion Molecule 1 (ICAM1), ICAM1 (gene 3383)
The assay is described as follows: LTEA_HepaRG_ICAM1: Life Technologies and Expression Analysis (LTEA) Assay for Intercellular Adhesion Molecule 1 (ICAM1) using HepaRG (AID 2283507). The method in brief:
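Readout is qRT-PCR mRNA level, normalized to three housekeeping genes and fitted bidirectionally against 0.5% DMSO vehicle. Human HepaRG cultures received compound for 48 h, top concentration 100 uM with half-log dilutions.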

Read-out in assay [18]: matrix metalloproteinase-3 (MMP3), MMP3 (gene 4314)
Nature of the assay: LTEA_HepaRG_MMP3: Life Technologies and Expression Analysis (LTEA) Assay for matrix metalloproteinase-3 (MMP3) using HepaRG (AID 2283519). The method in brief:
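Differentiated human HepaRG cells, plated 48 h on collagen I, were exposed in duplicate for 48 h in serum-free induction medium to eight half-log concentrations up to 100 uM in 0.5% DMSO. MMP3 mRNA was quantified by TaqMan qRT-PCR, normalised to ACTB, GAPDH and POLR2A.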

Hypoxia-inducible factor 1-alpha (Homo sapiens), sequence (Q16665 whole entry, looked up): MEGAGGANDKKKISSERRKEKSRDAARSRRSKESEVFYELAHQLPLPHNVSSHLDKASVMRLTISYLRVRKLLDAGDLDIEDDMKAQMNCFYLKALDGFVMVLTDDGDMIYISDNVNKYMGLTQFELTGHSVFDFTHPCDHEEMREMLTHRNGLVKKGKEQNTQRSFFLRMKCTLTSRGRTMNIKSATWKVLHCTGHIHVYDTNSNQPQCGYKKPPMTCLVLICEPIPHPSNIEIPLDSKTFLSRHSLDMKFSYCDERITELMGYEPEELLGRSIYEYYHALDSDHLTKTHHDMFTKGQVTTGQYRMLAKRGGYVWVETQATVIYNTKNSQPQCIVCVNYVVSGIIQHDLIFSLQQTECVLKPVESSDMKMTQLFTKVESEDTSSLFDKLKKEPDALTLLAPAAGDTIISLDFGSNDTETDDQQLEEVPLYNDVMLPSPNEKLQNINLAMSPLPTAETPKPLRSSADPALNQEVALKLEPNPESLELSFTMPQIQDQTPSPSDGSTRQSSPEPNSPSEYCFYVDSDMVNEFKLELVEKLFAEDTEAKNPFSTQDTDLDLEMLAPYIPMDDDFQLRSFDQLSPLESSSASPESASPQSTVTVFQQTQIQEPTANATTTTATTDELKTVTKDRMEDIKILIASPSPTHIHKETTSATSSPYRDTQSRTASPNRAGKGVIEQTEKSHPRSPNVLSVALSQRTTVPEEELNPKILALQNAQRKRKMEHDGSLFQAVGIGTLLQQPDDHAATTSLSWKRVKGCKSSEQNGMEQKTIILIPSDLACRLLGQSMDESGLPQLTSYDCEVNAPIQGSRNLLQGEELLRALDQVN

In the case of `CC(C)COC(=O)c1ccccc1C(=O)OCC(C)C`, the outcome (in [1]; in assay [2]; in assay [3]; in assay [4]; with HGF (gene 3082); in assay [5]) was inactive. Besides, the result in [6], in assay [7], in assay [8], in [9], in assay [10] and in assay [11] was inactive. Besides, the outcome in [12] is “inactive”; in assay [13] it was “inactive”; in [14] it was “inactive”; in [15], “inactive”; in the assay with MYC, MYC (gene 4609), “inactive”; in [16], “inactive”.

On to `CCCCOC(=O)c1ccccc1C(=O)OCc1ccccc1`, for which the compound was classed as inactive (in assay [1]; in assay [2]; in assay [3]; in assay [4]; with HGF (gene 3082); in assay [5]). In addition, the call in assay [17], in assay [6], in [8], in assay [9], in [10] and in [11] was inactive. Further, the outcome is “inactive” in assay [12]; “inactive” in assay [13]; “inactive” in assay [14]; “inactive” in assay [15]; “inactive” with MYC, MYC (gene 4609); “inactive” in [16].

As to `Cc1cccc(N)c1N`, the compound was classed as inactive (in assay [1]; in [2]; in assay [3]; with HGF (gene 3082); in [7]; in assay [8]). Further, the outcome in assay [9] was “inactive”; in assay [11] it was “inactive”; in assay [15] it was “inactive”; with MYC, MYC (gene 4609) it was “inactive”; in assay [18] it was “inactive”. For the same compound, the half-maximal activity concentration (AC50) is 50 µM (active) in [4]; 50 µM (active) in [5]; 22.9 µM (active) in assay [6]; 21.3 µM (active) in [10]; 58.7 µM (active) in [12]; 35.8 µM (active) in assay [13]. The AC50 in [14] and in assay [16] was 50 µM (active) in each case.
